Laboratory results as given in PubChem BioAssay AID2073 (Sanford-Burnham Center for Chemical Genomics, 2009).
Screen size: about 290,000 compounds; about 570 (0.2%) were called active. Roughly 1% stayed inconclusive and do not appear here. This is one part of a sample in which actives are shown more often than they occur. Cut-off read from the data, not from the text of the source: active = inhibition mostly above about 51% (no sharp cut-off); inconclusive = no clear call, values can overlap the other calls; inactive = mostly below about 53%.

Biological target: Voltage-dependent N-type calcium channel subunit alpha-1B (Homo sapiens) (UniProt Q00975)
Sequence (Q00975 whole entry, looked up): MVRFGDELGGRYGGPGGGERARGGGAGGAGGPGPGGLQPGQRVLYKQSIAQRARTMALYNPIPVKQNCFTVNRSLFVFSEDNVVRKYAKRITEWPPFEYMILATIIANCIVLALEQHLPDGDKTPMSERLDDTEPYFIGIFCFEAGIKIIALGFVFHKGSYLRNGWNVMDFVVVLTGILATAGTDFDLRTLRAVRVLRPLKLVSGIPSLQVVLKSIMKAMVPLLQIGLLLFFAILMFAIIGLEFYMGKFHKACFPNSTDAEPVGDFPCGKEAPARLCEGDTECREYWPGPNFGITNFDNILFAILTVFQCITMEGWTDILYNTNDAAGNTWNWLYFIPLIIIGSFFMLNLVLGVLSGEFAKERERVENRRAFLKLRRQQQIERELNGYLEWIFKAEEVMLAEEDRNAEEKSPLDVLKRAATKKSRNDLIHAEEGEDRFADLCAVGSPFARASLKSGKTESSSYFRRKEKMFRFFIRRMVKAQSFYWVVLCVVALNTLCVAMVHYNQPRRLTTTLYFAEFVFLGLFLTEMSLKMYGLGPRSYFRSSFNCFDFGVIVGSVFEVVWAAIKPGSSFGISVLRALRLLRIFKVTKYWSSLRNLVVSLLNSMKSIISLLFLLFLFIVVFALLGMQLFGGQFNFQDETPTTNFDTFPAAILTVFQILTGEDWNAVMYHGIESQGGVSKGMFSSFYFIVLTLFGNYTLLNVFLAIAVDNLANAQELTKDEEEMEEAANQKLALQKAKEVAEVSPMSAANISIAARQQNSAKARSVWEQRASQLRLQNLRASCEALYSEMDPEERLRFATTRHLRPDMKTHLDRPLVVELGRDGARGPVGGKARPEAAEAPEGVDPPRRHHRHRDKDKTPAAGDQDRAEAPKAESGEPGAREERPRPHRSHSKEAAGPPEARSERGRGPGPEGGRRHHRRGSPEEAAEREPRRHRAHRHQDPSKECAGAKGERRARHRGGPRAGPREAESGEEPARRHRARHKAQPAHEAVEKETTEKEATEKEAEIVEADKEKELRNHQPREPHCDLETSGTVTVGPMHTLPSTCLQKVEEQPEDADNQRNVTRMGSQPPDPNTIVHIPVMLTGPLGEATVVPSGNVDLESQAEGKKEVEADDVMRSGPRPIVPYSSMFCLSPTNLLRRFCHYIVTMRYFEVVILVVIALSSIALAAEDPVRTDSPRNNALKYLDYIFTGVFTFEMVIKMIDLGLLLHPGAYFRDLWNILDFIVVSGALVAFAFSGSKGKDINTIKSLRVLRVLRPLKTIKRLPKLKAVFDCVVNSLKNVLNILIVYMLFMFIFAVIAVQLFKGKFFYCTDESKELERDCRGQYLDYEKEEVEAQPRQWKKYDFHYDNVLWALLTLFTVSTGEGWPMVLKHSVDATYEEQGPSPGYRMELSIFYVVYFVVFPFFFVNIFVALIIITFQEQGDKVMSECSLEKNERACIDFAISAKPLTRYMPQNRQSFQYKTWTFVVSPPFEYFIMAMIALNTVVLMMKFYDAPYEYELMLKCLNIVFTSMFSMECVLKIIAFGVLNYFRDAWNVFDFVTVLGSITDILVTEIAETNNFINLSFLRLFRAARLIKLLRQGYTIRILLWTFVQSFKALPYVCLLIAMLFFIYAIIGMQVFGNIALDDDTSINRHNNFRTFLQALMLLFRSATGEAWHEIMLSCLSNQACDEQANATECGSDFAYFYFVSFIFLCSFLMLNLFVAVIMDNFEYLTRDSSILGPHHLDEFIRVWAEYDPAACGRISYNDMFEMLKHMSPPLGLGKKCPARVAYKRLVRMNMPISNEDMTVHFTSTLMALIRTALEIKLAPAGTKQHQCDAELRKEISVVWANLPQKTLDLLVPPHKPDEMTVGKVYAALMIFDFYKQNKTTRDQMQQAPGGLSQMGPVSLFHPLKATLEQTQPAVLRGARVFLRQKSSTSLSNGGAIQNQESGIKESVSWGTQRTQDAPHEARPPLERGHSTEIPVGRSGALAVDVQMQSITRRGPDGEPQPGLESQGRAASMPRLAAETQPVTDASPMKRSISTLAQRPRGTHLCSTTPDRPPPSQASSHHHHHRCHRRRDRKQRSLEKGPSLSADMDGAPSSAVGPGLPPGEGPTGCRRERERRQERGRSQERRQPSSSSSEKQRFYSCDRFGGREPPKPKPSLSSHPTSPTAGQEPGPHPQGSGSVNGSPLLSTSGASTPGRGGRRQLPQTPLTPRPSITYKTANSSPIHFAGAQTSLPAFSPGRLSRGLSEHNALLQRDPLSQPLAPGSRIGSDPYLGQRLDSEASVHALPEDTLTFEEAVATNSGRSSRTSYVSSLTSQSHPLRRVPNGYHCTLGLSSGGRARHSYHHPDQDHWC
Experiment: inhibitors of Mint1-CaV2.2 protein interaction, biochemical, HTRF (AID 2073)
Settings: at 20 µM, stronger effect = higher value
[1] = measured here: average of repeat tests

Compound | inhibition | inhibition [1]
O=C1CNC(=O)/C1=C/c1ccccc1 | 7.3% (inactive) | 
c1coc(CN=C2NC(=NCc3ccco3)c3ccccc32)c1 | 18.7% (inactive) | 
CC1=C(C(=O)O)N2C(=O)C(NC(=O)c3ccn(C)n3)C2SC1 (stereo not given) | -8.1% (inactive) | 
COc1ccc(Cn2c3nc4ccccc4nc3c3c(=O)n(Cc4ccco4)c(C)nc32)cc1 | 18.4% (inactive) | 
CCC1Oc2ccc(C)cc2N(CC(=O)N(Cc2ccncc2)Cc2ccco2)C1=O (stereo not given) | 10.2% (inactive) | 
COCCOC(=O)c1c(C)n(C)c2ccc(OC(=O)c3ccccc3F)cc12 | -3.1% (inactive) | 
O=C(c1ccccc1)c1ccc2nc(-c3ccco3)c(-c3ccco3)nc2c1 | 76.5% (active) | 
Cc1cc(OCC(O)CN2CCCC2)ccc1C(C)C (stereo not given) | -5.6% (inactive) | 
Cc1cc2nc3c(=O)n(CCc4ccccc4)c(=O)[nH]c3nc2cc1N | 36.3% (inactive) | 
CCOC(=O)CNC(=O)c1cc(-c2ccc3c(c2)OCCO3)oc1C | 10.9% (inactive) | 
COc1ccc(CCNCC(=O)Nc2c(C)cc(C)cc2C)cc1OC | -6.8% (inactive) | 
COC(=O)c1c(NC(=O)COC(=O)c2ccccc2O)sc2c1CCCCC2 | -3% (inactive) | 
COCC(=O)NNC(=O)c1ccccc1OC | -3.5% (inactive) | 
CN(c1ccccc1)c1ccc(/C=C(\CCC(=O)O)c2nc3ccccc3s2)cc1[N+](=O)[O-] | 54.7% (active) | 
O=C(Nc1ccc2nc(-c3ccco3)c(-c3ccco3)nc2c1)N1CCCCCC1 | 71.2% (active) | 
Cc1cccc(C)c1N1C(=O)CC(N(O)c2ccccc2)C1=O (stereo not given) | 4.8% (inactive) | 
O=C(COC(=O)c1ccc(NS(=O)(=O)c2cccs2)cc1)NCC1CCCO1 (stereo not given) | -3% (inactive) | 
Cc1ccsc1/C=C/C1=Cc2c(sc(NC(=O)CSc3n[nH]c(N)n3)c2C#N)C(C)(C)C1 | 20.6% (inactive) | 
c1cnc(-c2noc(CN3CCN(C4C5CC6CC(C5)CC4C6)CC3)n2)cn1 (stereo not given) | -1.9% (inactive) | 
Cc1cc(C)c2nc(-c3ccccn3)cc(C(=O)Nc3ccc(S(=O)(=O)Nc4onc(C)c4C)cc3)c2c1 | 51% (active) | 52.5%
Cc1ccc(C(=O)N/C(=C\c2ccc(-c3cccc([N+](=O)[O-])c3)o2)C(=O)NCCCN2CCOCC2)cc1 | -1.4% (inactive) | 
CCOC(=O)C(O)(CC(=O)c1ccc(OC)cc1)C(F)(F)F (stereo not given) | -6.5% (inactive) | 
CN(C)S(=O)(=O)c1cccc(NC(=O)c2ccncc2)c1 | 8.6% (inactive) | 
COCc1c(C(=O)OCC(=O)NCCN2C(=O)CSC2=O)oc2ccccc12 | 1.8% (inactive) | 

Compound | inhibition | inhibition [1]
COc1cc(CN(C(=O)c2ccco2)C2CCS(=O)(=O)C2)cc(OC)c1OC (stereo not given) | 11.2% (inactive) | 
O=C(Nc1ccc(C2=NCCN2)cc1)c1ccc(C(=O)Nc2ccc(C3=NCCN3)cc2)c([N+](=O)[O-])c1 | 30.7% (inactive) | 
Cc1ccsc1/C=N/NC(=O)CO | 7.8% (inactive) | 
COc1ccc(-c2cc(-c3ccco3)[nH]c(=O)c2C#N)cc1OC | 0.3% (inactive) | 
O=C(N/N=C/c1ccc([N+](=O)[O-])o1)c1cn(-c2ccccc2)nc1-c1ccccc1 | 60.4% (inactive) | 2.1%
CC(C)OC(=O)c1cc2c(ccn2-c2ccc(F)cc2)n1CC(=O)N1CCN(C(=O)c2ccco2)CC1 | 40.4% (inactive) | 
COc1ccc(/C=C/C(=O)NC(=S)Nc2cc3oc4ccccc4c3cc2OC)cc1 | 0.7% (inactive) | 
O=C(CSc1nnc(SCc2ccccc2)s1)N/N=C/c1c[nH]c2ccccc12 | 44.7% (inactive) | 
Cc1ccc(NC(=O)Cn2c(C)cc(C)c(C#N)c2=O)c(Cl)c1 | 2.7% (inactive) | 
Cc1ccc([N+](=O)[O-])cc1N | 0% (inactive) | 
CN(C(=S)Nc1ccc(SC(F)F)cc1)c1ccc(O)cc1 | 56.1% (active) | 
COC(c1ccccc1)c1nnc(CCC(=O)NCc2ccc3ncccc3c2)o1 (stereo not given) | 50% (active) | 
O=C(CSc1nnc(SCc2ccccc2)s1)N/N=C/C=C\c1ccco1 | 79.7% (inactive) | 18.4%
CC(NC(=O)c1cc(Br)ccc1Br)c1ccccc1 (stereo not given) | 15.9% (inactive) | 
Cc1ccc2c(Cl)cc(Cl)c(OCC(=O)NC(=O)NCc3ccco3)c2n1 | 17.4% (inactive) | 
NC(=S)n1[nH]c(-c2ccc([N+](=O)[O-])cc2)c(N=Nc2ccccc2[N+](=O)[O-])c1=O | 69.4% (inactive) | 20.6%
COc1ccc(N2CSC3=C(C#N)C(c4ccc(OC)c(OC)c4)CC(=O)N3C2)c(OC)c1 (stereo not given) | 91.4% (active) | 
COc1ccc(N=C2S/C(=C\c3ccc(OCC(=O)O)cc3)C(=O)N2CCc2c[nH]c3ccccc23)cc1 | 35.3% (inactive) | 
CCC(C)/C(C)=N/NC(=O)CSc1nc2ccccc2[nH]1 (stereo not given) | -5.4% (inactive) | 
Cc1ccccc1NC(=S)NCc1cccs1 | 5.6% (inactive) | 
Cc1ccccc1C(=O)NC(C(N)=O)P(=O)(OC(C)C)OC(C)C (stereo not given) | -2.5% (inactive) | 
O=C(COC(=O)c1cnccn1)Nc1ccc(Cl)cc1 | 3.8% (inactive) | 
O=C(O)C1CCC(N2C(=O)c3c(Cl)c(Cl)c(Cl)c(Cl)c3C2=O)CC1 (stereo not given) | 81.3% (active) | 
O=C(/C=C/c1ccccc1)N1CCN(S(=O)(=O)c2ccc(F)cc2)CC1 | -4.1% (inactive) | 

Compound | inhibition | inhibition [1]
Cc1cc(C)c2nc(-c3ccccn3)cc(C(=O)Nc3ccc(S(=O)(=O)Nc4cc(C)on4)cc3)c2c1 | 39.7% (inactive) | 
O=C1N/C(=C/c2ccc(N3CCOCC3)o2)C(=O)N1c1cccc(Cl)c1 | 58.7% (active) | 
CNc1ccc(Br)cc(C(=O)/C=C/c2cccc(Cl)c2Cl)c1=O | 41.9% (inactive) | 
CCOC(=O)C1CCN(C(=O)Nc2ccc3nc(C)c(C)nc3c2)CC1 | 36% (inactive) | 
N=C1C(c2nc(-c3ccc(Br)cc3)cs2)=C(O)CN1NC(=O)c1ccc([N+](=O)[O-])cc1 | 34.5% (inactive) | 
Oc1ccc(Br)cc1CNc1cnc2ccccc2c1 | 13.6% (inactive) | 
CNC(=S)N1CCN=C1Nc1nc(C)cc(C)n1 | 3.5% (inactive) | 
CCCCc1ccc(-c2csc(/C(C#N)=C/c3ccco3)n2)cc1 | 49.9% (inactive) | 
CCc1cc(C(=O)N2CCCC(C(=O)c3ccc(C(F)(F)F)cc3)C2)n(C)n1 (stereo not given) | 5.5% (inactive) | 
CCn1c(SCC(=O)NNC(=O)c2ccc(C)cc2)nnc1C1CC1 | 7.6% (inactive) | 
O=C(O)C(O)c1ccco1 (stereo not given) | 65.3% (active) | 
O=C(O/N=C(\c1ccccc1)c1ccncc1)c1ccccc1F | -7.6% (inactive) | 
N=C1C(c2nc3ccccc3s2)=C(O)CN1NC(=O)c1c[nH]c2ccccc12 | 53.4% (active) | 
COc1ccc(S(=O)(=O)N(C)C2CCS(=O)(=O)C2)cc1OC (stereo not given) | 4.6% (inactive) | 
Cc1ccc(S(=O)(=O)N2CCN(S(=O)(=O)c3ccccc3)C2)cc1 | -0.6% (inactive) | 
CN(N)c1nc(-c2ccccc2)cc(-c2ccccc2)n1 | -4.2% (inactive) | 
O=S(=O)(Nc1cc(Sc2cccc3cccnc23)c(O)c2ccccc12)c1ccccc1 | 69.2% (active) | 
CCN1CCCC1CNC(=O)c1cc2c(C)nc3ccccc3c2o1 (stereo not given) | 5.2% (inactive) | 
COc1ccc(C2C(Oc3ccccc3)C(=O)N2c2cc(C)ccc2C)cc1OC (stereo not given) | -3.8% (inactive) | 
COc1cccc(NC(=O)c2ccco2)c1 | 3.2% (inactive) | 
CC(C)c1csc(CN2CCN(Cc3ccccc3)C(CCO)C2)n1 (stereo not given) | 11.5% (inactive) | 
CCOC(=O)N1CCN(C(=O)CSCc2ccccc2C)CC1 | -5.4% (inactive) | 
O=[N+]([O-])c1cc(Cl)ccc1N1CCCC1 | -1.5% (inactive) | 
